This passage reports growth inhibition results from PubChem BioAssay (NCI).

Molecules are shown by their SMILES. The panel holds about 79,000 compounds, 15% with a hit somewhere; the sample as a whole holds those more often. Unmarked numbers belong to inactive results. Activity calls are given as the source filed them. Rule as the data show it: active = growth inhibition above about 70%; inactive = the rest.

Experiment [1] can be described thus: NCI Yeast Anticancer Drug Screen. Data for the rad50 strain (AID 155).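 Also: 0% = growth of vehicle-only cultures of the same strain.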 Conditions: S. cerevisiae rad50 strain growth inhibition, hits give high values. The essentials: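 Growth of the mutant yeast was measured after compound exposure and referenced to vehicle-treated cultures.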
Experiment [2] in a line: NCI Yeast Anticancer Drug Screen. Data for the mec2-1 strain (AID 157). The following applies: S. cerevisiae mec2-1 strain, hits give high values. The method, boiled down:
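Test agents were screened against the mec2-1 yeast strain, with defined DNA repair or cell cycle alteration. Growth was scored as inhibition against vehicle-only controls.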

Experiment [3] can be described thus: NCI Yeast Anticancer Drug Screen. Data for the sgs1 mgt1 strain (AID 161).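 Also: 0% = growth of cultures given vehicle only.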 Conditions: S. cerevisiae sgs1 mgt1 strain, hits give high values. The essentials:
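Genetically altered yeast, compound exposure, growth inhibition relative to vehicle.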

Experiment [4] in a line: NCI Yeast Anticancer Drug Screen. Data for the cln2 rad14 strain (AID 165).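 Also: 0% = growth equal to vehicle treated cultures.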 Conditions: S. cerevisiae cln2 rad14 strain, hits give high values. The method, boiled down:
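Growth of compound-exposed yeast (cln2 rad14 genotype) measured and expressed as inhibition relative to vehicle.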

Experiment [5] is described as follows: NCI Yeast Anticancer Drug Screen. Data for the bub3 strain (AID 167). The following applies: S. cerevisiae bub3 mutant strain, hits give high values. The essentials:
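Whole-cell yeast assay. The mutant strain was incubated with compounds, and growth inhibition was determined by comparison with vehicle-treated cells.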

Experiment [6] can be described thus: NCI Yeast Anticancer Drug Screen. Data for the mlh1 rad18 strain (AID 175). The following applies: S. cerevisiae mlh1 rad18 strain growth inhibition, hits give high values. The essentials:
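In this whole-cell yeast screen, a strain with altered DNA damage repair is challenged with compound, and its growth is measured against matched vehicle-treated controls.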

The mark [7] stands for this setting: at 5.0 µM (retest, dose inferred, filed as 0.5).
The mark [8] stands for this setting: at 50.0 µM (retest, dose inferred, filed as 5.0).

Regarding `[Se]C(=NCc1ccccc1)NCc1ccccc1`, the growth inhibition in experiment [1] (setting [7]) is 29%; in experiment [1] (setting [8]), 61%; in experiment [1] (at 50.0 µM), 93.3% (active); in experiment [2] (setting [7]) it was 4%; in experiment [2] (setting [8]) it was 15%; in experiment [2] (at 50.0 µM) it was 6.1%. Besides, the growth inhibition in experiment [3] (setting [7]) is 2%; in experiment [3] (setting [8]), 19%; in experiment [3] (at 50.0 µM), 19.2%; in experiment [4] (setting [7]), -1%; in experiment [4] (setting [8]) it was -7%; in experiment [4] (at 50.0 µM), -102%. The growth inhibition in experiment [5] (setting [7]) is 3%; in experiment [5] (setting [8]) it was 18%; in experiment [5] (at 50.0 µM), 46.2%; in experiment [6] (setting [7]), 8%; in experiment [6] (setting [8]) it was 29%; in experiment [6] (at 50.0 µM) it was 52.4%.
As for `O=[N+]([O-])c1c(Cl)sc(Cl)c1[N+](=O)[O-]`, the growth inhibition was 99% (active) in experiment [1] (setting [7]); 99% (active) in experiment [1] (setting [8]); 99.7% (active) in experiment [1] (at 50.0 µM); 100% (active) in experiment [2] (setting [7]); 100% (active) in experiment [2] (setting [8]); 99.7% (active) in experiment [2] (at 50.0 µM). Besides, the growth inhibition in experiment [3] (setting [7]) is 99% (active); in experiment [3] (setting [8]), 99% (active); in experiment [3] (at 50.0 µM), 99.5% (active); in experiment [4] (setting [7]) it was 99% (active); in experiment [4] (setting [8]) it was 99% (active); in experiment [4] (at 50.0 µM), 99.8% (active). For the same compound, the growth inhibition is 100% (active) in experiment [5] (setting [7]); 100% (active) in experiment [5] (setting [8]); 99.7% (active) in experiment [5] (at 50.0 µM); 99% (active) in experiment [6] (setting [7]); 99% (active) in experiment [6] (setting [8]); 99.7% (active) in experiment [6] (at 50.0 µM).
Take `Cc1cc(O)c2c(c1)C(=O)C13C(=C2O)C(=O)C2C(O)C1C1C(O)C3C(=O)C3=C(O)c4c(O)cc(C)cc4C(=O)C321` (stereo unspecified): the growth inhibition is 18% in experiment [1] (setting [7]); 44% in experiment [1] (setting [8]); 69.7% in experiment [1] (at 50.0 µM); 57% in experiment [2] (setting [7]); 46% in experiment [2] (setting [8]); 76.2% (active) in experiment [2] (at 50.0 µM). The growth inhibition was 40% in experiment [3] (setting [7]); 48% in experiment [3] (setting [8]); 79.5% (active) in experiment [3] (at 50.0 µM); 64% in experiment [4] (setting [7]); 47% in experiment [4] (setting [8]); 60.1% in experiment [4] (at 50.0 µM). Further, the growth inhibition was 88% (active) in experiment [5] (setting [7]); 70% (active) in experiment [5] (setting [8]); 80.2% (active) in experiment [5] (at 50.0 µM); 34% in experiment [6] (setting [7]); 42% in experiment [6] (setting [8]); 69% in experiment [6] (at 50.0 µM).
Turning to `C(=C/P(c1ccccc1)c1ccccc1)/P(c1ccccc1)c1ccccc1.C(=CP(c1ccccc1)c1ccccc1)P(c1ccccc1)c1ccccc1.[Pt]`, the growth inhibition in experiment [1] (setting [7]) was 61%; in experiment [1] (setting [8]) it was 78% (active); in experiment [1] (at 50.0 µM), 84.4% (active); in experiment [2] (setting [7]) it was 38%; in experiment [2] (setting [8]), 92% (active); in experiment [2] (at 50.0 µM), 90% (active). Moreover, the growth inhibition was 33% in experiment [3] (setting [7]); 92% (active) in experiment [3] (setting [8]); 82.7% (active) in experiment [3] (at 50.0 µM); 36% in experiment [4] (setting [7]); 82% (active) in experiment [4] (setting [8]); 86.2% (active) in experiment [4] (at 50.0 µM). In addition, the growth inhibition in experiment [5] (setting [7]) is 56%; in experiment [5] (setting [8]), 89% (active); in experiment [5] (at 50.0 µM), 86.8% (active); in experiment [6] (setting [7]) it was 41%; in experiment [6] (setting [8]), 91% (active); in experiment [6] (at 50.0 µM), 83.4% (active).
As to `CCC[CH2][Sn]1([CH2]CCC)[O]C(=O)c2cccnc2[O]1`, the growth inhibition is 34% in experiment [1] (setting [7]); 94% (active) in experiment [1] (setting [8]); 85.3% (active) in experiment [1] (at 50.0 µM); 31% in experiment [2] (setting [7]); 97% (active) in experiment [2] (setting [8]); 85.5% (active) in experiment [2] (at 50.0 µM). In addition, the growth inhibition is 42% in experiment [3] (setting [7]); 97% (active) in experiment [3] (setting [8]); 85.3% (active) in experiment [3] (at 50.0 µM); 22% in experiment [4] (setting [7]); 93% (active) in experiment [4] (setting [8]); 78.4% (active) in experiment [4] (at 50.0 µM). For the same compound, the growth inhibition in experiment [5] (setting [7]) is 47%; in experiment [5] (setting [8]), 97% (active); in experiment [5] (at 50.0 µM), 87.7% (active); in experiment [6] (setting [7]) it was 51%; in experiment [6] (setting [8]), 97% (active); in experiment [6] (at 50.0 µM) it was 84.5% (active).
On to `C[As](C)SCCC(CCCCC(=O)O)S[As](C)C` (stereo unspecified), for which the growth inhibition was 27% in experiment [1] (setting [7]); 38% in experiment [1] (setting [8]); 66.2% in experiment [1] (at 50.0 µM); 27% in experiment [2] (setting [7]); 32% in experiment [2] (setting [8]); 47% in experiment [2] (at 50.0 µM). Also, the growth inhibition in experiment [3] (setting [7]) is 2%; in experiment [3] (setting [8]), -69%; in experiment [3] (at 50.0 µM), 78.3% (active); in experiment [4] (setting [7]) it was 5%; in experiment [4] (setting [8]), -52%; in experiment [4] (at 50.0 µM), 37.4%. The growth inhibition in experiment [5] (setting [7]) is 2%; in experiment [5] (setting [8]), -42%; in experiment [5] (at 50.0 µM) it was 76.5% (active); in experiment [6] (setting [7]), 39%; in experiment [6] (setting [8]) it was 65%; in experiment [6] (at 50.0 µM) it was 25.4%.
`CCOP(=O)(OCC)Oc1cc(C)c(SC#N)c(C)c1`: the growth inhibition in experiment [1] (setting [7]) was -6%; in experiment [1] (setting [8]), -7%; in experiment [1] (at 50.0 µM), 29.6%; in experiment [2] (setting [7]) it was -2%; in experiment [2] (setting [8]) it was 3%; in experiment [2] (at 50.0 µM), 20.6%. The growth inhibition in experiment [3] (setting [7]) was 10%; in experiment [3] (setting [8]), 25%; in experiment [3] (at 50.0 µM), 17.1%; in experiment [4] (setting [7]), -7%; in experiment [4] (setting [8]), -6%; in experiment [4] (at 50.0 µM) it was 66.3%. Besides, the growth inhibition in experiment [5] (setting [7]) is -3%; in experiment [5] (setting [8]) it was 18%; in experiment [5] (at 50.0 µM) it was 53.7%; in experiment [6] (setting [7]), 10%; in experiment [6] (setting [8]) it was 76% (active); in experiment [6] (at 50.0 µM), 34%.
